For one sequence, binding signal results are on record in paper PMC7862700, “An all-to-all approach to the identification of sequence-specific readers for epigenetic DNA modifications on cytosine”.

What all share (experiment): DAPPL (digital affinity profiling via proximity ligation, sequencing); 10 mM Tris-HCl pH 7.5, 50 mM NaCl, 1 mM DTT, 4% glycerol, room temperature, 30 min; GST-TFs on glutathione beads, 16-mer random dsDNA library, 0.1% formaldehyde crosslink after washing; high values mean tight binding
Test [1] deals with T1, FEV (Homo sapiens, UniProt Q99581 1-238).
T1 sequence: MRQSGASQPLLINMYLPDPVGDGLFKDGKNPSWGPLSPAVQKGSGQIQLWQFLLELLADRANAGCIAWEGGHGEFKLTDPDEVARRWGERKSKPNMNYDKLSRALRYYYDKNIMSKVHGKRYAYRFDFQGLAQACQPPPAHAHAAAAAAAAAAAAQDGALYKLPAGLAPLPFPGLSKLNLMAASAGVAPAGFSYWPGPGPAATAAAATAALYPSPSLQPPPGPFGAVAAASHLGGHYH
Particulars: protein: recombinant; tags: N-terminal GST; dsDNA, one strand shown. In short, it runs like this:
(§1)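 Beads coated with glutathione captured GST-fused human transcription factors that had been expressed in yeast, and the factors were then given DNA barcodes and pooled with a tag-only sample. The pools were incubated with 200 nmole of a random double-stranded 16-mer DNA library in Tris/NaCl/DTT/glycerol buffer for 30 min at room temperature, washed, crosslinked with 0.1% formaldehyde and proximity-ligated with BsaI/T4 ligase at 37 °C for 1 h. PCR amplification and Illumina NextSeq500 sequencing came last. Binding signal is each hexamer's read frequency for a factor divided by its frequency for the tag-only sample.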

The target in test [2] is ETV5 (Homo sapiens, UniProt P41161 1-510). The conditions noted are these: protein: recombinant; tags: N-terminal GST; dsDNA, one strand shown. In short, it runs like this: as §1
Sequence of ETV5 (P41161 whole entry): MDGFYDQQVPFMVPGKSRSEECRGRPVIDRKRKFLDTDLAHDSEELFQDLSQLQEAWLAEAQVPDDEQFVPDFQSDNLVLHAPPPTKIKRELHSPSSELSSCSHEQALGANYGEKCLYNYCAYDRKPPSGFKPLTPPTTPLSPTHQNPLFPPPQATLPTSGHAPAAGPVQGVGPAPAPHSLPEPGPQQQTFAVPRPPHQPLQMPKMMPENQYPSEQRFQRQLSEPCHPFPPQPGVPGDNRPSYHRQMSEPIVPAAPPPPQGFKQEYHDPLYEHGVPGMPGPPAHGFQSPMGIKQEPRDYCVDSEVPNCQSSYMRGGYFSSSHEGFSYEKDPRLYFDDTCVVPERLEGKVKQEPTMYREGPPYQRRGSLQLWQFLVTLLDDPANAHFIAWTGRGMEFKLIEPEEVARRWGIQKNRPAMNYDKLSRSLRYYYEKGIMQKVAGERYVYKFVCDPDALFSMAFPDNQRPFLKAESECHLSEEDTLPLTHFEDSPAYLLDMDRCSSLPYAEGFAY
Test [3] has as its target HSF1 (Homo sapiens, UniProt Q00613 1-529). Particulars: protein: recombinant; tags: N-terminal GST; chain copies: 3; dsDNA, one strand shown. In short, it runs like this: as §1
Test [4] concerns the target T2, SPIC (Homo sapiens, UniProt Q8N5J4 1-248).
T2 sequence: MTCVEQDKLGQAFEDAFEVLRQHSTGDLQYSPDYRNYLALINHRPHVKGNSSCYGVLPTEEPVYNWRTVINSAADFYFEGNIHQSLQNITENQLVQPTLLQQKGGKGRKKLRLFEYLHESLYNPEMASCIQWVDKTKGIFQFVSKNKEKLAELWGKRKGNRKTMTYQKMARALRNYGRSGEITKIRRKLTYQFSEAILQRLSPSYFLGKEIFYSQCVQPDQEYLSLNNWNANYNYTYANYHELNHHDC
Particulars: protein: recombinant; tags: N-terminal GST; dsDNA, one strand shown. In short, it runs like this:
as §1

Test [5] has as its target ELF4 (Homo sapiens, UniProt Q99607 1-663). The conditions noted are these: protein: recombinant; tags: N-terminal GST; dsDNA, one strand shown. An outline of the steps:
as §1

Test [6] addresses T3, ELK4 (Homo sapiens, UniProt P28324-2 1-405).
T3 sequence: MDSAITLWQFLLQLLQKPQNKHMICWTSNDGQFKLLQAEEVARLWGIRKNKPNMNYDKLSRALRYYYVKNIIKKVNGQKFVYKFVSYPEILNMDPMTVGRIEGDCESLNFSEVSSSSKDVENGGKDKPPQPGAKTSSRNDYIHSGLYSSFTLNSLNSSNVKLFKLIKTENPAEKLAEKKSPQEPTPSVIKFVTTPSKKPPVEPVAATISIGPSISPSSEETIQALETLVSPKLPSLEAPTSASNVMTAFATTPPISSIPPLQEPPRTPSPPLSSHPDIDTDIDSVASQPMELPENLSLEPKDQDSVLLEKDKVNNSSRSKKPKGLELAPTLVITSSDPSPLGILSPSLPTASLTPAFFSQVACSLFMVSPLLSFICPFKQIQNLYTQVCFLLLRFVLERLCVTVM
The conditions noted are these: protein: recombinant; tags: N-terminal GST; dsDNA, one strand shown. An outline of the steps:
as §1

The target in test [7] is T4, ETV2 (Homo sapiens, UniProt O00321 1-342).
T4 sequence: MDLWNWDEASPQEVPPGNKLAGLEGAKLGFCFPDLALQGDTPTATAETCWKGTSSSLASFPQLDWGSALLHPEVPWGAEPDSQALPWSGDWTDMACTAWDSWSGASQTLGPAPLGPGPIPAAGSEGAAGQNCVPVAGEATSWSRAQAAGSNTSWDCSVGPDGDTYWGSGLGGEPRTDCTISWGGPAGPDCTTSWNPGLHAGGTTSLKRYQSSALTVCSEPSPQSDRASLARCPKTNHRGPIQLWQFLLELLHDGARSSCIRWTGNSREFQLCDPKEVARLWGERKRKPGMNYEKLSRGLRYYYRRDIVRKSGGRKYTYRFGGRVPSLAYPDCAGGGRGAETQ
The conditions noted are these: protein: recombinant; tags: N-terminal GST; dsDNA, one strand shown. An outline of the steps:
as §1

In test [8] the target is T5, ELF3 (Homo sapiens, UniProt P78545 1-371).
T5 sequence: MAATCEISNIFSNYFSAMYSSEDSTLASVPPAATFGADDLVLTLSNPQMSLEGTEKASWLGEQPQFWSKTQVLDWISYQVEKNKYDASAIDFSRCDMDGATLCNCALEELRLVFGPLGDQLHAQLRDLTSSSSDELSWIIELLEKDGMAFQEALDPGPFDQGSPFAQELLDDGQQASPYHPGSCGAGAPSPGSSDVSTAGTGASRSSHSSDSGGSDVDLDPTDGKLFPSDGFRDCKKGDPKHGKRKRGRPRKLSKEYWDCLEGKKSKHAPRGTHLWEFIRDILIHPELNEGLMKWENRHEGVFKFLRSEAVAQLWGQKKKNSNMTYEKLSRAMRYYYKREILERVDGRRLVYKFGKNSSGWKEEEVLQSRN
The conditions noted are these: protein: recombinant; tags: N-terminal GST; dsDNA, one strand shown. An outline of the steps:
as §1

The target in test [9] is CRX (Homo sapiens, UniProt O43186 1-299). The conditions noted are these: protein: recombinant; tags: N-terminal GST; dsDNA, one strand shown. An outline of the steps: as §1
Sequence of CRX (O43186 whole entry): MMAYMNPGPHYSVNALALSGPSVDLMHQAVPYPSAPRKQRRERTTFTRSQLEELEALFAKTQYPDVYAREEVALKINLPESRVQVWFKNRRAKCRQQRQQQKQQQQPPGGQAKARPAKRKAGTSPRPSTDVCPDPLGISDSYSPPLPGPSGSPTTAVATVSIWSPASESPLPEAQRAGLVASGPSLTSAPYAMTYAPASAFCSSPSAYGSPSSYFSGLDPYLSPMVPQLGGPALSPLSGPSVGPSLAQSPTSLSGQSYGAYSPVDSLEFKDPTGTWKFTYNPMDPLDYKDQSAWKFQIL
For test [10], the target named is ETV1 (Homo sapiens, UniProt P50549 1-477). The conditions noted are these: protein: recombinant; tags: N-terminal GST; dsDNA, one strand shown. An outline of the steps:
as §1

Test [11] concerns the target T6, ERF (Homo sapiens, UniProt P50548 1-548).
T6 sequence: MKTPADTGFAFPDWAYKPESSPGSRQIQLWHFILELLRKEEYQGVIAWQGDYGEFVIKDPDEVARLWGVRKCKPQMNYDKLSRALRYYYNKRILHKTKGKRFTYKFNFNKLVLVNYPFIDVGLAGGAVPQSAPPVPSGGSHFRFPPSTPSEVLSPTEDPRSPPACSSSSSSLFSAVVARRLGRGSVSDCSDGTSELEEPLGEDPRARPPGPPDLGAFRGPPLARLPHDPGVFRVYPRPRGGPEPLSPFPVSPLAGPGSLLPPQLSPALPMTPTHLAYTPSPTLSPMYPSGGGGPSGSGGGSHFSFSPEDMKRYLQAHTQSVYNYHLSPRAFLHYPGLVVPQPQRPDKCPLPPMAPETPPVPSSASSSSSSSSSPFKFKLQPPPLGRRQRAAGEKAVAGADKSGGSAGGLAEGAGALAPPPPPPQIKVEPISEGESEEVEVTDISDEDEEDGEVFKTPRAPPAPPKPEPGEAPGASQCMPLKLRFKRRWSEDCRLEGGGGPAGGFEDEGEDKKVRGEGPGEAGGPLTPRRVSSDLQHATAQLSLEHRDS
Particulars: protein: recombinant; tags: N-terminal GST; dsDNA, one strand shown. An outline of the steps: as §1

The target in test [12] is T7, ETV3L (Homo sapiens, UniProt Q6ZN32 1-361).
T7 sequence: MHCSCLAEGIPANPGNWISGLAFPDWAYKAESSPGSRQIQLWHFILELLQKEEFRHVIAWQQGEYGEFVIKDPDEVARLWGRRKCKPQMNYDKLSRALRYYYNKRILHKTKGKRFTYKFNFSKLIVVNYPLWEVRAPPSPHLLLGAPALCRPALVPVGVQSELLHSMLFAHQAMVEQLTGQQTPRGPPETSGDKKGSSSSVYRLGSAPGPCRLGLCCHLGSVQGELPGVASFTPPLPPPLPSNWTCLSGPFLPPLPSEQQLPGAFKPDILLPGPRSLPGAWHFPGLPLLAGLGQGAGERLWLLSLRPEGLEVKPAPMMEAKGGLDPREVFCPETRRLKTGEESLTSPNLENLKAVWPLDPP
The conditions noted are these: protein: recombinant; tags: N-terminal GST; dsDNA, one strand shown. In short, it runs like this: as §1

The target of test [13] is T8, ETS2 (Homo sapiens, UniProt P15036 1-469).
T8 sequence: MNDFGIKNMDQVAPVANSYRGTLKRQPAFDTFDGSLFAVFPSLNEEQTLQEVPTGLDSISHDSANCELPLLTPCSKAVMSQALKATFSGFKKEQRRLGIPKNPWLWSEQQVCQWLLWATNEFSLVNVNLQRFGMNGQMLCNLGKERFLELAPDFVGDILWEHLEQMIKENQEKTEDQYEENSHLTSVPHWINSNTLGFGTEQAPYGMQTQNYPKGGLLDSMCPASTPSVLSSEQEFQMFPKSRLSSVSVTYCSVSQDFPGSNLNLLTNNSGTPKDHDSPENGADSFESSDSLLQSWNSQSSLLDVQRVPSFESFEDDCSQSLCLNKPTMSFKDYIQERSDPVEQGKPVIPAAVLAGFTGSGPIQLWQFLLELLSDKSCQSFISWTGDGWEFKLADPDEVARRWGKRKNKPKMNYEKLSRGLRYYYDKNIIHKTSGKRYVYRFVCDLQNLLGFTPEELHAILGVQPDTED
Particulars: protein: recombinant; tags: N-terminal GST; dsDNA, one strand shown. In short, it runs like this:
as §1

The target of test [14] is T9, SPDEF (Homo sapiens, UniProt O95238 1-335).
T9 sequence: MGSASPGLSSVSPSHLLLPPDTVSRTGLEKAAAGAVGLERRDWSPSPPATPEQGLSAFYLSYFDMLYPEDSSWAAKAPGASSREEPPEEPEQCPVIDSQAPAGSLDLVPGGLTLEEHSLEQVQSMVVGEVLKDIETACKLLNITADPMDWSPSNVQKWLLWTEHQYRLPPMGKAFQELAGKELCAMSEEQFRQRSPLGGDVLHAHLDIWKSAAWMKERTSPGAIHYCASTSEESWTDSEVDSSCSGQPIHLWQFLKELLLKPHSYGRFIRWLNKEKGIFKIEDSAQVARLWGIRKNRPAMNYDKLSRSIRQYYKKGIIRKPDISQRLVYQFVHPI
The conditions noted are these: protein: recombinant; tags: N-terminal GST; dsDNA, one strand shown. An outline of the steps: as §1

The target in test [15] is T10, ETV7 (Homo sapiens, UniProt Q9Y603 1-341).
T10 sequence: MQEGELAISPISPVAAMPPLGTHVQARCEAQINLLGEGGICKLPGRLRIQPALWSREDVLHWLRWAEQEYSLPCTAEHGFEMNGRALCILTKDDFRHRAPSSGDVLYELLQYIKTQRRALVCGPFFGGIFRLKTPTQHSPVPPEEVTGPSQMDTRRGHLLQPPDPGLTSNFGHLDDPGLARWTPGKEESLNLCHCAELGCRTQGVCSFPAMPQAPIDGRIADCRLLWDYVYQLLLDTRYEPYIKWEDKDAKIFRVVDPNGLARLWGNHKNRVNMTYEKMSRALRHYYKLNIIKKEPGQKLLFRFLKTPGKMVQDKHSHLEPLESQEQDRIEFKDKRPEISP
The conditions noted are these: protein: recombinant; tags: N-terminal GST; dsDNA, one strand shown. An outline of the steps: as §1

The target in test [16] is T11, ELF5 (Homo sapiens, UniProt Q9UKW6-2 1-255).
T11 sequence: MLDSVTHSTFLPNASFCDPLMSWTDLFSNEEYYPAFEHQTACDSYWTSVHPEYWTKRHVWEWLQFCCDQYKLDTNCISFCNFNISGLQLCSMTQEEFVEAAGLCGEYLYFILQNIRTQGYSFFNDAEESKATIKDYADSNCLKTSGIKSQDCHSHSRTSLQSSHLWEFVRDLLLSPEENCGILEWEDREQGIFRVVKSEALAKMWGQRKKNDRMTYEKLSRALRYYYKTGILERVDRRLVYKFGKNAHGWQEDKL
The conditions noted are these: protein: recombinant; tags: N-terminal GST; dsDNA, one strand shown. An outline of the steps: as §1

The target of test [17] is T12, ETV3 (Homo sapiens, UniProt P41162-2 1-143).
T12 sequence: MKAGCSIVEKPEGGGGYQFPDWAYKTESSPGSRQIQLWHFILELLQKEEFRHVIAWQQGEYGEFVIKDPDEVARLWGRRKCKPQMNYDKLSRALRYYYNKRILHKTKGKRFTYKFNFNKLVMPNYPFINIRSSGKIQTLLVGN
The conditions noted are these: protein: recombinant; tags: N-terminal GST; dsDNA, one strand shown. An outline of the steps:
as §1

The target of test [18] is ETV6 (Homo sapiens, UniProt P41212 1-452). Particulars: protein: recombinant; tags: N-terminal GST; dsDNA, one strand shown. An outline of the steps:
as §1

Sequence of ELF4 (Q99607 whole entry): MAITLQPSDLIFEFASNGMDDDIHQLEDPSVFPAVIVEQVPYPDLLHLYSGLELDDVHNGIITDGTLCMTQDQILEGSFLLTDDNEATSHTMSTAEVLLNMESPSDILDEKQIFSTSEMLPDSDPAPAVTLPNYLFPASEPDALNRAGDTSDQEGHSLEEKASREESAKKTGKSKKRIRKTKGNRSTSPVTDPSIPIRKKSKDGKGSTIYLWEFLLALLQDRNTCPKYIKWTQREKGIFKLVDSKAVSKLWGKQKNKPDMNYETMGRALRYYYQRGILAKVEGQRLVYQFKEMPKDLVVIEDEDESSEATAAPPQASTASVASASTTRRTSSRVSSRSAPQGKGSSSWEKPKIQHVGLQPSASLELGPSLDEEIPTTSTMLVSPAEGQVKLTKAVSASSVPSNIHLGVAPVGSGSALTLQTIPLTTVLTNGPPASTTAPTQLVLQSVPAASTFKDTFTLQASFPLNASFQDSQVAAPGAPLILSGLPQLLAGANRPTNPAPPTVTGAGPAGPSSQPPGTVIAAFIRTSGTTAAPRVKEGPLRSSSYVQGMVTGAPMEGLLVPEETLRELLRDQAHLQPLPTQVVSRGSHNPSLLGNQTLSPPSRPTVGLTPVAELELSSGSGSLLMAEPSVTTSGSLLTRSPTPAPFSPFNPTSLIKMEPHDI
Sequence of ETV6 (P41212 whole entry): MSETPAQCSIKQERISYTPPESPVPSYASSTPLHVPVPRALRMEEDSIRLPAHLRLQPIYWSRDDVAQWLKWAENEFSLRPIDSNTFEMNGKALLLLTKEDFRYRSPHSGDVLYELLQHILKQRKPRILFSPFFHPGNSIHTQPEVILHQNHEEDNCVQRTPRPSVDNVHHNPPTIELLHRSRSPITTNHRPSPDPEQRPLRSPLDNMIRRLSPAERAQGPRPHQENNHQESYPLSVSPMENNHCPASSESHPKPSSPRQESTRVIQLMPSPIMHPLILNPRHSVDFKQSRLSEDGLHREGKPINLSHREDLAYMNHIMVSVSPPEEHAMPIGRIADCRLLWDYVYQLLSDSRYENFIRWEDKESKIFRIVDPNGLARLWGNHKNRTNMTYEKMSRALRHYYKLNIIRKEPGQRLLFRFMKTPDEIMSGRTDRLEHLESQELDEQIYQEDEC
Sequence of ETV1 (P50549 whole entry): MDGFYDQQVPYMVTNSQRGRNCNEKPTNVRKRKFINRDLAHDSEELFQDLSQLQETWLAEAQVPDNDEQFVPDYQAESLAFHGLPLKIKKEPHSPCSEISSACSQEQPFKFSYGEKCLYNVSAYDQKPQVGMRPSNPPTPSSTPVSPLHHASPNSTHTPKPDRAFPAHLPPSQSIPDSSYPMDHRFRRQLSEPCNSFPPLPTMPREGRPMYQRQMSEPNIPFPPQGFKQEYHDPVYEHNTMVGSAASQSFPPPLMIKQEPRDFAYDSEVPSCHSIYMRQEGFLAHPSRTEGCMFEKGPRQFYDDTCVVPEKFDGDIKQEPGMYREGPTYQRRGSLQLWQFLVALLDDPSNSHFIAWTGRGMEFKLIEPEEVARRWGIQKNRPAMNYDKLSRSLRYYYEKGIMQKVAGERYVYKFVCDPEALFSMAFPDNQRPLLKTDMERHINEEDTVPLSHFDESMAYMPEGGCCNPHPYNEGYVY
Sequence of HSF1 (Q00613 whole entry): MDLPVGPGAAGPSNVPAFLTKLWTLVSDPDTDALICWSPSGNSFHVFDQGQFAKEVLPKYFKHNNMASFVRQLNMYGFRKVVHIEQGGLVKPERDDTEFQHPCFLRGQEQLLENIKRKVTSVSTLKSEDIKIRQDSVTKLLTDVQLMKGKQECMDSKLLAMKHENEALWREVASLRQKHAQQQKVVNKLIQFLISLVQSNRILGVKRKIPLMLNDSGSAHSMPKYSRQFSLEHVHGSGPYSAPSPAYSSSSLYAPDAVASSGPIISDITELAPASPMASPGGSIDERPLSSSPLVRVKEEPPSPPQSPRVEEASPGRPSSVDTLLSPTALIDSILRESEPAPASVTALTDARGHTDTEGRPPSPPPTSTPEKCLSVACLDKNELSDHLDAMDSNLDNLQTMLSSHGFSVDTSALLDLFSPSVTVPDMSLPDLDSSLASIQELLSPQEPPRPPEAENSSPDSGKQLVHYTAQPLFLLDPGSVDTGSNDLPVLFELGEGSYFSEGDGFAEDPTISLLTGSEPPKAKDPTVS

As for GCGCTT, the binding signal was 1.37 fold enrichment (6-mer frequency, TF over GST control) in test [1]; 1.29 fold enrichment (6-mer frequency, TF over GST control) in test [2]; 1.16 fold enrichment (6-mer frequency, TF over GST control) in test [3]; 1.26 fold enrichment (6-mer frequency, TF over GST control) in test [4]; 1.24 fold enrichment (6-mer frequency, TF over GST control) in [5]; 1.36 fold enrichment (6-mer frequency, TF over GST control) in test [6]. The binding signal was 1.12 fold enrichment (6-mer frequency, TF over GST control) in test [7]; 1.04 fold enrichment (6-mer frequency, TF over GST control) in test [8]; 1.39 fold enrichment (6-mer frequency, TF over GST control) in test [9]; 1.3 fold enrichment (6-mer frequency, TF over GST control) in test [10]; 1.42 fold enrichment (6-mer frequency, TF over GST control) in [11]; 1.3 fold enrichment (6-mer frequency, TF over GST control) in test [12]. For the same sequence, the binding signal in test [13] is 1.37 fold enrichment (6-mer frequency, TF over GST control); in test [14], 1.2 fold enrichment (6-mer frequency, TF over GST control); in test [15], 1.34 fold enrichment (6-mer frequency, TF over GST control); in test [16], 1.31 fold enrichment (6-mer frequency, TF over GST control); in test [17] it was 1.42 fold enrichment (6-mer frequency, TF over GST control); in test [18], 1.33 fold enrichment (6-mer frequency, TF over GST control).
